Assay results published in PubChem BioAssay (NCI).
About 79,000 compounds went through this panel and 15% of them were active in at least one assay; those are over-represented in the sample as a whole. Values without a mark were called inactive. Calls of active or inactive are those of the source. Cut-off read from the data, not from the text of the source: active = growth inhibition above about 70%; inactive = the rest.

Legend:
[1] = NCI Yeast Anticancer Drug Screen. Data for the rad50 strain (AID 155);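 note: 0% = growth of vehicle-only cultures of the same strain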; settings: S. cerevisiae rad50 strain growth inhibition, active compounds read high
Summary of the method: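 DNA repair mutant yeast, compound exposure, growth read-out; inhibition is taken relative to vehicle.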

[2] = NCI Yeast Anticancer Drug Screen. Data for the mec2-1 strain (AID 157); settings: S. cerevisiae mec2-1 strain, active compounds read high
Summary of the method: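 Using mec2-1 yeast: add compound, measure growth, express inhibition versus vehicle-treated cultures.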

[3] = NCI Yeast Anticancer Drug Screen. Data for the sgs1 mgt1 strain (AID 161);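 note: 0% = growth of cultures given vehicle only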; settings: S. cerevisiae sgs1 mgt1 strain, active compounds read high
Summary of the method: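 This yeast growth screen uses a strain with defined DNA-repair lesions; compound-treated growth is compared with vehicle-treated growth.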

[4] = NCI Yeast Anticancer Drug Screen. Data for the cln2 rad14 strain (AID 165);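 note: 0% = growth equal to vehicle treated cultures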; settings: S. cerevisiae cln2 rad14 strain, active compounds read high
Summary of the method: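 Yeast strain cln2 rad14, bearing defects in cell cycle control and DNA repair, serves as the test system; values reflect growth inhibition compared with vehicle.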

[5] = NCI Yeast Anticancer Drug Screen. Data for the bub3 strain (AID 167); settings: S. cerevisiae bub3 mutant strain, active compounds read high
Summary of the method: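 In this screen, a yeast mutant lacking normal mitotic checkpoint function is challenged with compound. Relative growth versus vehicle gives the inhibition value.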

[6] = NCI Yeast Anticancer Drug Screen. Data for the mlh1 rad18 strain (AID 175); settings: S. cerevisiae mlh1 rad18 strain growth inhibition, active compounds read high
Summary of the method: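 Steps: expose repair-defective yeast to compound; measure growth; express inhibition against vehicle-treated controls.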

[7] = at 5.0 µM (retest, dose inferred, filed as 0.5)
[8] = at 50.0 µM (retest, dose inferred, filed as 5.0)

Row | SMILES | growth inhibition [1, 7] | growth inhibition [1, 8] | growth inhibition ([1]; at 50.0 µM) | growth inhibition [2, 7] | growth inhibition [2, 8] | growth inhibition ([2]; at 50.0 µM) | growth inhibition [3, 7] | growth inhibition [3, 8] | growth inhibition ([3]; at 50.0 µM) | growth inhibition [4, 7] | growth inhibition [4, 8] | growth inhibition ([4]; at 50.0 µM) | growth inhibition [5, 7] | growth inhibition [5, 8] | growth inhibition ([5]; at 50.0 µM) | growth inhibition [6, 7] | growth inhibition [6, 8] | growth inhibition ([6]; at 50.0 µM)
1 | CCCCCCCCCCCC[n+]1cc2ccccc2cc1C | 98% (active) | 98% (active) | 91.7% (active) | 99% (active) | 99% (active) | 90.8% (active) | 98% (active) | 99% (active) | 88.5% (active) | 97% (active) | 99% (active) | 86.7% (active) | 99% (active) | 99% (active) | 93.2% (active) | 97% (active) | 98% (active) | 90.8% (active)
2 | O=C1C(Cl)=C(Nc2ccc(S(=O)(=O)Nc3ccccn3)cc2)C(=O)c2ccccc21 | 99% (active) | 99% (active) | 99.3% (active) | 99% (active) | 99% (active) | 99.3% (active) | 96% (active) | 99% (active) | 99.2% (active) | 95% (active) | 99% (active) | 99.2% (active) | 99% (active) | 99% (active) | 98.7% (active) | 90% (active) | 99% (active) | 99.2% (active)
3 | CCCCCCCCCCOC(=O)c1cccnc1 | 5% | 86% (active) | -5.45% | 0% | 52% | 39.3% | 7% | 74% (active) | 30.6% | 3% | 34% | -1.4% | 8% | 91% (active) | 78.2% (active) | 9% | 87% (active) | 80.5% (active)
4 | CN(C)CC1(C)CC/C(=C\c2ccc(Cl)cc2)C1=O (stereo not given) | 3% | 28% | 62% | -14% | 16% | 38.2% | 7% | 39% | 67.7% | 10% | 36% | 52.5% | 15% | 65% | 35.4% | 9% | 57% | 71.1% (active)
5 | Clc1ccc(COC(CN2CCOCC2)c2ccccc2)c(Cl)c1 (stereo not given) | 2% | 89% (active) | 94.8% (active) | 8% | 92% (active) | 96.2% (active) | 19% | 98% (active) | 96% (active) | 11% | 83% (active) | 98.2% (active) | 23% | 95% (active) | 94.9% (active) | 11% | 87% (active) | 97.6% (active)
6 | COc1ccc(C2C3C(=O)OCCOC(=O)C3C2c2ccc(OC)c(OC)c2)cc1OC (stereo not given) | 1% | 49% | 12.5% | 13% | 51% | 17.2% | 4% | 49% | 14.2% | 21% | 59% | 7.7% | 15% | 62% | 18.9% | 15% | 67% | 37.5%
7 | Cc1nc2c(Cl)nc(Cl)nc2s1 | -10% | 98% (active) | 98.5% (active) | 35% | 98% (active) | 98.5% (active) | 20% | 97% (active) | 98.7% (active) | -8% | 97% (active) | 95.5% (active) | 15% | 98% (active) | 98.3% (active) | 23% | 97% (active) | 98.2% (active)
8 | CN(C)c1ccc(/C=C/c2nc3ccccc3[nH]2)cc1 | -2% | 89% (active) | 54% | -9% | 77% (active) | 56.8% | -3% | 89% (active) | 37.1% | -7% | 67% | 16.7% | -10% | 54% | 14.6% | -13% | 97% (active) | 80% (active)
9 | COc1cc(C(=O)[O][Sn]([c]2ccccc2)([c]2ccccc2)[c]2ccccc2)cc(OC)c1OC | 100% (active) | 99% (active) | 98.6% (active) | 100% (active) | 100% (active) | 99.2% (active) | 99% (active) | 99% (active) | 98.5% (active) | 99% (active) | 99% (active) | 89.2% (active) | 99% (active) | 99% (active) | 97% (active) | 99% (active) | 99% (active) | 98.3% (active)
10 | Cc1cc([N+](=O)[O-])cc(C)[n+]1[O-] | 13% | 67% | 82.5% (active) | 0% | 12% | 50.1% | 17% | 80% (active) | 91.2% (active) | 3% | 53% | 44.8% | 0% | -14% | 6.55% | 20% | 60% | 84.2% (active)
11 | Cc1cccc(Cc2ccc(Cl)cc2)c1O | 4% | 99% (active) | 99.3% (active) | -1% | 100% (active) | 99.5% (active) | 5% | 99% (active) | 99.5% (active) | -10% | 99% (active) | 99.3% (active) | -6% | 99% (active) | 99.2% (active) | -2% | 99% (active) | 99% (active)
12 | CCCCCCCCCCCC(C)N (stereo not given) | 15% | 83% (active) | 99% (active) | 4% | 78% (active) | 99.5% (active) | 4% | 91% (active) | 98.7% (active) | 12% | 25% | 98% (active) | 11% | 86% (active) | 99.2% (active) | 2% | 74% (active) | 98.1% (active)
13 | O=c1ncccn1[C@@H]1O[C@H](CO)[C@H](O)C1O (stereo not given in full) | 21% | 22% | 64.3% | 13% | 12% | 28.4% | 15% | 12% | 4.15% | 10% | 12% | 10.8% | 23% | 10% | -5.75% | 7% | 31% | -9.3%
14 | N/C(=N\OC1(c2ccccc2)OC(=O)C(=O)/C1=C(/O)c1ccccc1)c1ccccc1 (stereo not given) | 10% | 97% (active) | 98% (active) | 8% | 89% (active) | 98.5% (active) | 13% | 87% (active) | 96.6% (active) | 0% | 75% (active) | 78% (active) | 7% | 94% (active) | 98.2% (active) | 4% | 92% (active) | 98.3% (active)
15 | O=C1CN=C(c2ccccc2)N(c2ccccc2)N1 | -1% | 96% (active) | 94% (active) | -6% | 97% (active) | 96.5% (active) | -15% | 96% (active) | 94.5% (active) | 2% | 93% (active) | 85% (active) | 8% | 97% (active) | 94.7% (active) | -1% | 94% (active) | 94.4% (active)
16 | Cc1cc(=O)n(-c2cc3cccccc-3n2)[nH]1 | -9% | 96% (active) | 96.8% (active) | 2% | 97% (active) | 71.6% (active) | 2% | 98% (active) | 97.8% (active) | -11% | 98% (active) | 70.3% (active) | -1% | 95% (active) | 86.2% (active) | -1% | 98% (active) | 96.2% (active)
17 | NCCC(N)P(=O)(O)O (stereo not given) | -166% | -150% | 20.6% | -46% | -48% | 16.2% | -61% | -60% | -3.9% | -61% | -51% | 16.6% | -74% | -71% | 13% | -141% | -111% | 0.45%
18 | O=C(Nc1cccc(Cl)c1)OCCOC(=O)Nc1cccc(Cl)c1 | 30% | 99% (active) | 99.5% (active) | 3% | 99% (active) | 99.2% (active) | 22% | 100% (active) | 99.3% (active) | 2% | 98% (active) | 98.4% (active) | -4% | 99% (active) | 99.4% (active) | 4% | 98% (active) | 98.9% (active)
19 | NNc1c(F)c(F)c(-c2c(F)c(F)c(NN)c(F)c2F)c(F)c1F | 42% | 71% (active) | 87.6% (active) | 38% | 68% | 89.2% (active) | 23% | 98% (active) | 91.5% (active) | 48% | 99% (active) | 89.8% (active) | 43% | 98% (active) | 90.1% (active) | 39% | 59% | 86.8% (active)
20 | OC(c1ccccc1)(c1ccccc1)C1CCCCC1 | 14% | 97% (active) | 25.5% | 7% | 97% (active) | 1.7% | -4% | 98% (active) | 40.1% | -8% | 96% (active) | -5.35% | -13% | 97% (active) | 5.95% | 2% | 97% (active) | 9.9%
